We go through 84 molecules from paper PMC4336329 (PLoS ONE, 2015).

Screen size: about 310,000 compounds; about 2,200 (0.71%) showed an effect of 50% or more. Effects have a minus sign here. For the sample, strong results were picked, then their nearest neighbours and some compounds at random.

human ether-à-go-go-related gene (hERG) potassium channel, sequence (Q12809 whole entry, looked up): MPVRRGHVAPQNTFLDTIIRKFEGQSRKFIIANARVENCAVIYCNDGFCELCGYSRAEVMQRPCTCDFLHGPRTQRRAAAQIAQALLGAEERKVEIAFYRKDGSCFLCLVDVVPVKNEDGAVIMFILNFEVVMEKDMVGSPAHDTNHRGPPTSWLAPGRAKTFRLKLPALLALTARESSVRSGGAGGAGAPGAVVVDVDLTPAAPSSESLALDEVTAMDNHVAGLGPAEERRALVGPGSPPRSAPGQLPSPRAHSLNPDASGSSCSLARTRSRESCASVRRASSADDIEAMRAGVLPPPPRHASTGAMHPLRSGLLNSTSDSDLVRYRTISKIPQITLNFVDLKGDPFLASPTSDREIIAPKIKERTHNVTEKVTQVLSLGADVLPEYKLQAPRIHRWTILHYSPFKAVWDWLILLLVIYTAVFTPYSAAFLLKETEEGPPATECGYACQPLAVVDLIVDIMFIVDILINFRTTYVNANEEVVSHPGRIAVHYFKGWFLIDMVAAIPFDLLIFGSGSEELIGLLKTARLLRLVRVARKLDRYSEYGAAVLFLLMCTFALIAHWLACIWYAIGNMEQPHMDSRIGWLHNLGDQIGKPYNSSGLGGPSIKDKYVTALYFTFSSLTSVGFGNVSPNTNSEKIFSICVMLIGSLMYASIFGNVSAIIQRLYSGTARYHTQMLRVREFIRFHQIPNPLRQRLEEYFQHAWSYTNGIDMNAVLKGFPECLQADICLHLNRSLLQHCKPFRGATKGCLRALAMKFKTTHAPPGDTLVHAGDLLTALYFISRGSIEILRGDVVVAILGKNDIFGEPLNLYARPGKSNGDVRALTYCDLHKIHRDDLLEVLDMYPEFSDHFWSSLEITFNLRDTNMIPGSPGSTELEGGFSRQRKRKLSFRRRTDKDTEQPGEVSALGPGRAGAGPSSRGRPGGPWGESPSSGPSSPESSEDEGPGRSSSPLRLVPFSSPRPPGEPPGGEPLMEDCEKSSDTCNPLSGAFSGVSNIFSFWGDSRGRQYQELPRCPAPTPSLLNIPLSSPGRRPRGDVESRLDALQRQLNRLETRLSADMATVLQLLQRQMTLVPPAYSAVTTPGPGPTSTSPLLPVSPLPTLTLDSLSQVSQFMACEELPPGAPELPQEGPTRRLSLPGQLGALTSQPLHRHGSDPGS

This test deals with human ether-à-go-go-related gene (hERG) potassium channel (human, UniProt Q12809). Briefly: primary screen, population patch clamp on CHO cells stably expressing hERG; higher = less effect of the substance. The procedure:
Briefly, Chinese hamster ovary (CHO) cells stably expressing the hERG channel were dislodged from tissue culture flasks and dispensed into PPC plates. […] During the recording, background leak currents were estimated by a 100 ms step to -80 mV from an initial holding potential of -70 mV and subtracted from the subsequent current measurement. The campaign was conducted in two phases using slight differences in recording protocol. In the first phase, the initial voltage pulse used a 100 ms step to -30 mV from a holding potential of -70 mV, a 2 s conditioning step to +25 mV, and a 2 s test step to -30 mV. During the second phase of the screen, the potential during the conditioning step was raised to +45 mV. In both phases of the campaign, a secondary voltage pulse was applied using the same parameters as the second phase initial pulse. The initial and secondary pulses were applied in the absence of compound, and upon application of 1 μM and 10 μM test concentrations. Small molecule effects on hERG current density were quantified by […].
`CSCCC1NC(=O)N(CC(=O)Nc2cc(C)on2)C1=O` (stereo not drawn): the “hERG current change (%, negative = inhibition) at 1uM” value was found to be 9.03%.
For `COc1ccc(C(=O)N2CCN(CCNC(=O)C(=O)Nc3ccc(Br)cc3)CC2)cc1` the value was -25.2%; for `O=C(NCc1ccc(F)cc1)C1CCN(C(=O)NCc2ccccc2)CC1`, 19.1%.
For `N#Cc1ccc(CN2CCN(C(=O)CCNS(=O)(=O)c3ccc(F)c(Cl)c3)CC2)cc1` the value was -29.3%; for `CC1CN(C(=O)CCC(=O)NCCCN2CCC(Cc3ccccc3)CC2)c2cc(Cl)ccc2O1` (stereo not drawn), -62.2%.
To `CCOC(=O)C1CCN(CC(O)COc2ccc(C(=O)CC)cc2)CC1.Cl` (stereo not drawn) belongs -49.5%.
With `O=C(CN1CCN(C(=O)C2CC2)CC1)Nc1cc(C(F)(F)F)cc(C(F)(F)F)c1`, the “hERG current change (%, negative = inhibition) at 1uM” value worked out at -5.9%.
Regarding `COc1nc(-c2ccccc2)ccc1-c1noc(COc2ccccc2)n1`, the “hERG current change (%, negative = inhibition) at 1uM” value is recorded as 17.7%.
For `Cc1cc([N+](=O)[O-])ccc1NCc1cccc([N+](=O)[O-])c1` the value was -56.6%; for `CN1CCN(C(=O)/C(=C\c2cccs2)NC(=O)c2cccs2)CC1`, -77.3%.
To `O=C(c1ccc(-n2cccc2)cc1)N1CCOCC1` belongs 7.49%.
For `COc1ccc(NC(=O)N2CC(C)OC(C)C2)cc1OC` (stereo not drawn) the value was 9.39%; for `Cc1cccc(NS(=O)(=O)c2cccc(C(=O)NCC3(N4CCCCC4)CCCCC3)c2)c1`, -45.1%.
On to `COc1ccccc1NS(=O)(=O)c1cc(NC(=O)C2CC2)ccc1N1CCOCC1`, for which the “hERG current change (%, negative = inhibition) at 1uM” value is listed as 19.5%.
On to `CCCn1c(=N)n(CC(O)c2ccco2)c2ccccc21.Cl` (stereo not drawn), for which the “hERG current change (%, negative = inhibition) at 1uM” value is -13.8%.
To `O=C(NC1CCCCC1)c1ccccc1NC(=O)C1CC(=O)N(c2ccccc2)C1` (stereo not drawn) belongs -64.3%; to `CCCOc1ccc(C2=CSC3=NCCN23)cc1.Cl`, -0.939%.
For `Cc1ccc(Nc2nc(N)nc(CN3CCN(C(=O)c4ccco4)CC3)n2)cc1Cl` the value was -54.1%; for `Cc1ccc(OCC(O)CN2CCN(CC(O)COc3ccc(C)cc3)CC2)cc1` (stereo not drawn), -8.83%; for `O=C(CCNS(=O)(=O)c1ccc(Cl)cc1)N1CCN(Cc2ccccc2)CC1`, -16.1%.
For the molecule `Cc1ccc(Sc2cc(NCCCO)c([N+](=O)[O-])c3nonc23)cc1`, the “hERG current change (%, negative = inhibition) at 1uM” value came out at 5.43%.
As to `O=C(O)C(=O)O.OC(COCc1ccco1)CN1CCN(c2ccccc2)CC1` (stereo not drawn), the “hERG current change (%, negative = inhibition) at 1uM” value stood at 3.71%.
For `CN(C)CCNC(=O)/C(=C/c1ccc(-c2cccc([N+](=O)[O-])c2)o1)NC(=O)c1ccccc1` the value was -37.2%; for `CCOC(=O)c1cc2c(=O)n3cccc(C)c3nc2n(CC(C)C)c1=NC(=O)c1ccco1`, -64.7%; for `O=C(O)COc1ccc(C(NC(=O)c2c(F)cccc2F)NC(=O)c2c(F)cccc2F)cc1`, 16.9%.
To `Cc1cc(OC(C)C(=O)NCCCn2ccnc2)c2c(C)cc(=O)oc2c1` (stereo not drawn) belongs 9.26%; to `CCn1c(SCc2nc(CC(=O)Nc3ccccc3OC)no2)nnc1-c1cccs1`, -19.1%.
On to `COc1ccc(-c2csc(NC(=O)CCNC(=O)c3ccco3)n2)cc1OC`, for which the “hERG current change (%, negative = inhibition) at 1uM” value is listed as -3.11%.
For `OCCC1CN(Cc2cccc3nccnc23)CCN1Cc1ccc(F)c(F)c1` (stereo not drawn) the value was -11.8%.
To `CCOC(=O)c1sc2nc(C)nc(NCc3ccccc3)c2c1C` belongs 16.7%.
To `O=C(O)C1=C[C@@H](C2CC2)C[C@@H](OCCCCO)O1` belongs 10.7%.
In the case of `Clc1cccc(OCCCCN2CCCCC2)c1`, the “hERG current change (%, negative = inhibition) at 1uM” value is recorded as -4.66%.
For `COCCNC(=O)c1cccc(OC2CCN(Cc3ccc(C(C)C)cc3)CC2)c1` the value was -11.3%; for `O=C(c1ccc(-c2ccccc2)c(F)c1)C1CCCN(CCCn2cccn2)C1` (stereo not drawn), -38.6%.
To `O=C(OCC(=O)N1CCCCC1)c1cccc(NS(=O)(=O)c2ccccc2)c1` belongs 12.4%.
For `Cn1nc(C(F)(F)F)c2cc(C(=O)N3CCOCC3)sc21` the value was 5.87%.
As to `CCOc1cccc(CN2CCN(CCCc3ccccc3)C(CCO)C2)c1O` (stereo not drawn), the “hERG current change (%, negative = inhibition) at 1uM” value is -54.7%.
For `O=C(c1ccc(C(F)(F)F)cc1)C1CCCN(C(=O)c2csnn2)C1` (stereo not drawn) the value was 9.85%; for `CSc1cccc(NC(=S)NCCCN2CCN(c3ccc(F)cc3)CC2)c1`, -3.39%.
For `CCOc1ccc(C(C)NC(=O)Cc2ccccc2)cc1OCC` (stereo not drawn) the value was 10.8%; for `COc1ccc(CNC(=O)C(C)N2C(=O)NC(c3ccccc3)(c3ccccc3)C2=O)cc1` (stereo not drawn), -56.1%.
In the case of `CCOC(=O)c1ccc(NC(=O)Nc2cccc(C)n2)cc1`, the “hERG current change (%, negative = inhibition) at 1uM” value is listed as 10%.
For `COc1ccc(CCNC(=O)c2cc([N+](=O)[O-])ccc2N2CCOCC2)cc1` the value was 1.7%; for `COc1cccc(NC(=O)C(NCC(C)(C)CN(C)C)c2ccccc2)c1.O=C(O)C(=O)O` (stereo not drawn), -12.7%.
For `CN1CCN(c2ccc(NC(=O)c3cc4ccccc4o3)cc2)CC1`, the “hERG current change (%, negative = inhibition) at 1uM” value amounted to -14.8%.
For `Cc1ccc(NC(=O)CN(C)C(=O)CSc2nc(C)cs2)cc1` the value was 3.7%; for `O=C(CCNC(=O)c1ccccc1Cl)NCC1CCCO1` (stereo not drawn), -9.04%.
For `Cc1cc(=O)[nH]c(SCC(=O)NCC2CCCCC2)c1C#N` the value was 16%; for `Cc1ccc(OCC(O)CNC2CCCC2)cc1C.Cl` (stereo not drawn), 8.86%.
To `CCCCN1C(Nc2ccccc2)=NC[C@@H]1Cc1ccccc1` belongs -44.2%; to `COc1ccc(OC)c2c1nc1n2CCS1`, 4.74%.
Regarding `CC(C)n1cnc2c(NCc3ccccc3)nc(NCc3ccccc3)nc21`, the “hERG current change (%, negative = inhibition) at 1uM” value was determined as 10.4%.
For `Cc1ccc(Cl)cc1N1CCN(C(=O)Cc2c(C(=O)O)[nH]c3ccc(Cl)cc23)CC1` the value was 22.4%; for `C=CCn1c(SCC(=O)N2CCN(C(=O)c3ccco3)CC2)nc2sc(CC)cc2c1=O`, -85.6%.
Regarding `O=C(NCc1cc(C(F)(F)F)cc(C(F)(F)F)c1)C1CC(c2ccc(C(F)(F)F)cc2)=NO1` (stereo not drawn), the “hERG current change (%, negative = inhibition) at 1uM” value is recorded as 18.6%.
For `COc1ccc(C(=O)NC2CC2)cc1OC1CCN(Cc2ccccc2)CC1` the value was -82.9%; for `COc1cccc(NC(=S)N(CCCN2CCCC(C)C2)Cc2cccs2)c1` (stereo not drawn), -30.2%.
For `CC(O)[C@H]1CNCCN1CCc1cccc2ccccc12` (stereo partly drawn) the value was 5.81%; for `CCOC(=O)c1cnc(SC2CC(=O)N(c3cccc(OC)c3)C2=O)nc1N` (stereo not drawn), 11.3%.
For `COC(=O)C(C)Sc1nnc(SC(C)C(=O)OC)s1` (stereo not drawn) the value was 23%; for `CCN(Cc1ccc(NC(C)=O)cc1)CC1CCCN(CCc2cccc(F)c2)C1` (stereo not drawn), 9.42%.
Take `CCOC(=O)N1CCc2c(sc(NC(=O)CN3CCN(C)CC3)c2C(=O)Nc2ccccc2)C1`: the “hERG current change (%, negative = inhibition) at 1uM” value is -85.6%.
To `Cc1cccn2c(=O)c3cc(C(=O)NCc4ccc(F)cc4)c(=N)n(CC4CCCO4)c3nc12` (stereo not drawn) belongs -81.8%.
For `CC1CCCCN1C(=O)C(Cc1ccccc1)N1C(=O)C2CCCCC2C1=O` (stereo not drawn) the value was 10.7%.
To `COC(=O)c1ccc(CN2CCCC(C(=O)c3ccccc3OC)C2)cc1` (stereo not drawn) belongs -6.6%; to `O=C(NCCN1CCCCCC1)c1ccc(CS(=O)(=O)c2ccc(Br)cc2)o1`, -37.9%; to `N=c1c(S(=O)(=O)c2ccc(Br)cc2)cc2c(=O)n3ccccc3nc2n1Cc1ccco1`, 15.4%.
On to `COc1ccc(CN2CCN(Cc3ccc(C(F)(F)F)cc3)CC2)c(OC)c1.O=C(O)C(=O)O`, for which the “hERG current change (%, negative = inhibition) at 1uM” value is reported as -66.6%.
To `O=C(CSc1nc2ccccc2c(=O)n1CCCN1CCOCC1)N1CCN(c2ccccc2)CC1` belongs -6.61%.
To `CN1CCN(CCCCOc2ccccc2-c2ccccc2)CC1.O=C(O)C(=O)O` belongs 16.8%.
To `CC(=O)O.Cc1nc(NCCc2ccc(F)cc2)c(C#N)c(C)c1[N+](=O)[O-]` belongs -41.9%.
In the case of `N#Cc1ccc(CN2CCN(C(=O)CC(NC(=O)c3ccccc3)c3ccccc3)CC2)cc1` (stereo not drawn), the “hERG current change (%, negative = inhibition) at 1uM” value was -84.7%.
To `O=C(CN1CCN(CC(=O)Nc2ccc(OCc3ccccc3)cc2)CC1)Nc1ccc(F)cc1` belongs -81.5%.
For `Cc1ccc(NC(=O)Cn2cnc3ccccc32)cc1C` the value was 6.29%.
To `Cc1cc(C)c(CN2CCCC(CNC(=O)c3ccc(F)cc3)C2)c(-n2cccn2)c1` (stereo not drawn) belongs -85.4%.
With `CN(CC1CCCN(CCc2cccc(C(F)(F)F)c2)C1)C(=O)c1ccc2nc[nH]c2c1` (stereo not drawn), the “hERG current change (%, negative = inhibition) at 1uM” value is 5.78%.
To `Cc1cc(N/N=C/c2ccco2)c2ccccc2n1` belongs 10.7%; to `Cc1cc(C)cc(NC(=O)CN2CCC(NC(=O)c3cccc(F)c3)CC2)c1`, 4.29%.
To `COc1ccc2oc(C(=O)c3ccccc3)c(NC(=O)CN3CCN(C)CC3)c2c1` belongs -12.2%.
To `CC1CCN(S(=O)C23CC4CC(CC(C4)C2)C3)CC1` (stereo not drawn) belongs 16.3%; to `O=C(NCc1ccccc1)C(c1ccco1)N(C(=O)c1csnn1)C1CC1` (stereo not drawn), 11.6%.
For the molecule `COCCCn1c(=NC(C)=O)c(C#N)cc2c(=O)n3cccc(C)c3nc21`, the “hERG current change (%, negative = inhibition) at 1uM” value was -7.03%.
To `Cc1nc([N+](=O)[O-])cn1CC(=O)Nc1ccc(Cl)cc1` belongs 14.3%.
To `Cc1ccc(CNC(=O)C2CCCC2)cc1` belongs 10.4%.
